Assay outcomes (PubChem)
Pf growth 96h: P. falciparum growth inhibition at 96 hour, primary screen for plastid delayed-death inhibitors; P. falciparum luciferase reporter growth, 96 h; Potency, µM (doses to about 28.7 µM), hits mostly inhibitors; 320,000 tested, 6.9% active
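Readout is luminescence from an integrated firefly luciferase in P. falciparum. Red cells, 2% hematocrit and 0.05% parasitemia final, were cultured with compound through two parasite generations (96 hours) at 37 C, 5% CO2.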
CHX counter: counter-screen hit for Shiga toxin inhibitors, cycloheximide. cell reporter, cycloheximide protein synthesis inhibition counterscreen. max response, %. 300,000 tested, 12% active. AID 2314; in the data active = max response mostly above about 13%, no sharp cut-off; inactive = mostly below about 14%; also: read at 38.3 µM for the half of the compounds with a filed dose
HCMV inh: human cytomegalovirus inhibition | 410,000 tested, 4.5% active | HFF cells, HCMV-luciferase reporter, 72 h; active compounds read low | AID 1259415 | activity change, negative = inhibition, % at 57.5 µM; in the data active = activity change below about -60%; inconclusive = no clear call, values can overlap the other calls; inactive = above about -39%
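Inhibition of viral replication was scored as loss of reporter luminescence in HFFs infected with HCMV-luciferase (MOI 1 PFU/cell) for 72 h; compounds tested at 2 doses, normalized to buffer and Salinomycin controls.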
Shiga toxin inh: inhibitors of Shiga toxin in Vero cells | AID 2315 | 290,000 tested, 9.2% active | Vero cells, Shiga toxin protein synthesis inhibition reporter | inhibition, % at 38.7 µM; in the data active = inhibition mostly above about 28%, no sharp cut-off; inactive = mostly below about 43%
Pf growth 48h: P. falciparum growth inhibition at 48 hours (one generation); AID 504832; 310,000 tested, 5.9% active; Potency, µM (titrated, usually from 28.7 µM), actives largely listed as inhibitors; P. falciparum luciferase growth in erythrocytes, 48 h
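Read-out is firefly luciferase luminescence from an integrated reporter in P. falciparum, so falling signal marks reduced parasite growth. Infected erythrocytes were at 2% hematocrit and 0.1% parasitemia (final) in Albumax-supplemented RPMI 1640.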
Numbers stand for hits; - = inactive; ? = inconclusive; . = not tested or not shown. In the library only some 20% were active in any assay of this set; here they are far more common. Unless noted, calls follow the shape of the dose curve; as a rule, active = well fitted inhibition curve with a large enough effect; inconclusive = small, poorly fitted or top-dose-only effect, or another doubt; inactive = no such curve, though single readings can be large or run the other way.

SMILES	Pf growth 96h	CHX counter	HCMV inh	Shiga toxin inh	Pf growth 48h
COc1ccc(NC(=O)C2CCCNC2)cc1OCC(C)C (centres undefined)	-	-	-	-	-
COc1ccc(COC(=O)N/N=C/c2cccs2)cc1	-	25	-	49	-
Cc1ccc(SCCC(=O)NC(C)(C)C)cc1	-	44	-	73	-
O=C(Nc1ccccc1-c1ccccc1)C(c1ccccc1)c1ccccc1	1.7µM	-	?	-	?
CC(C)C[C@H](NC(=O)[C@H](CCCCN)NC(=O)CNC(=O)[C@H](CC(C)C)NC(=O)[C@@H](NC(=O)[C@@H]1CSSC[C@H](N)C(=O)N[C@@H](CO)C(=O)N[C@@H](CC(N)=O)C(=O)N[C@@H](CC(C)C)C(=O)N[C@@H](CO)C(=O)N[C@@H]([C@@H](C)O)C(=O)N1)C(C)C)C(=O)N[C@@H](CO)C(=O)N[C@@H](CCC(N)=O)C(=O)N[C@@H](CCC(=O)O)C(=O)N[C@@H](CC(C)C)C(=O)N[C@@H](Cc1cnc[nH]1)C(=O)N[C@@H](CCCCN)C(=O)N[C@@H](CC(C)C)C(=O)N[C@@H](CCC(N)=O)C(=O)N[C@H](C(=O)N[C@@H](Cc1ccc(O)cc1)C(=O)N1CCC[C@H]1C(=O)N[C@@H](CCCNC(=N)N)C(=O)N[C@H](C(=O)N[C@@H](CC(N)=O)C(=O)N[C@H](C(=O)NCC(=O)N[C@@H](CO)C(=O)NCC(=O)N[C@H](C(=O)N1CCC[C@H]1C(N)=O)[C@@H](C)O)[C@@H](C)O)[C@@H](C)O)[C@@H](C)O	.	-	.	-	.
CS(=O)(=O)Nc1ccc(C(=O)Nc2ccc(S(=O)(=O)N3CCCCC3)cc2)cc1	?	-	-76	-	-
O=C(CCCSc1ccc(Cl)cc1)Nc1cc(S(=O)(=O)N2CCOCC2)ccc1O	8.28µM	.	-	.	?
COc1ccccc1C(CNC(=O)C(CCSC)NC(=O)c1ccccc1Cl)N1CCCC1 (centres undefined)	.	.	-	.	.
Cc1ccc(S(=O)(=O)N2CCOCC2)cc1C(=O)N1CCN(c2ccc(C(F)(F)F)cn2)CC1	.	.	-76	.	.
Nc1ccc2nc(-c3ccccc3)c(-c3ccccc3)nc2c1	?	-	-	-	-
Cc1cc(=O)[nH]c(N=N/C(=N/Nc2ccccc2C)c2ccccc2)n1	.	-	-86	-	-
CCCOC(=O)CSc1nnc2ccc3ccccc3n12	.	.	-	.	.
COc1ccccc1CNC(=O)C1CCCN(S(=O)(=O)c2cccs2)C1 (centres undefined)	-	-	-	-	-
CCOC(=O)Cc1c(Cl)c2ccccc2[nH]c1=O	-	-	-	-	-
Cc1ccc(OCC(=O)Nc2ccccc2C(=O)OCc2cc(=O)n3ccsc3n2)cc1C	.	.	-	.	.
C=CCn1c(C2CCCCC2)n[nH]c1=S	-	-	-97	-	-
COc1cccc(CCNC(=O)c2ccc(OC)c(OC3CCN(C(C)C)CC3)c2)c1	-	-	-	-	-
Cc1c(C(=O)Nc2ccc3oc(-c4cccnc4)nc3c2)oc2ccccc12	?	-	-67.4	-	?
COc1ccc(OCC(=O)NNc2c3ccccc3nc3ccccc23)cc1	2.1µM	-	-75	-	7.4µM
Cc1cc(C)cc(NC(=S)N2CCN(c3ccccn3)CC2)c1	-	-	-	-	-
CCOc1ccc(CN2C(=O)c3ccccc3C2C(=O)NCCc2ccc(OC)c(OC)c2)cc1 (centres undefined)	.	.	-	.	.
c1ccc2c(c1)NC1(CCCCC1)n1c-2nc2ccccc21	-	26	-	-	.
O=C(Nc1ccc(S(=O)(=O)N2CCOCC2)cc1)c1ccccc1	-	-	.	-	-
CCCCCCN1CCN(C2CN(Cc3cn(Cc4ccccc4)nn3)S(=O)(=O)C2)CC1 (centres undefined)	.	.	-	.	.
Cc1cc(N2CCCC(C(=O)Nc3cccc(Cl)c3)C2)n2ncnc2n1 (centres undefined)	14.7µM	-	-	-	-
SMILES	Pf growth 96h	CHX counter	HCMV inh	Shiga toxin inh	Pf growth 48h
COc1cc2c(cc1NC(=O)CN(C)Cc1ccc(OC)c(OC)c1)oc1ccccc12	7.38µM	-	-	-	9.28µM
Cc1ccccc1-c1ncc(CN2CCC(CO)(CCCc3ccccc3)CC2)cn1	?	-	-64.2	-	?
COCCCn1c(SCc2nnc(-c3ccc(OC)c(OC)c3)o2)nnc1-c1ccncc1	-	-	-	-	-
C#CCNC(=O)C1=C[C@H](c2cn(C(C)=O)c3ccccc23)C[C@H](OCc2ccc(CO)cc2)O1	10µM	-	-	-	?
Cc1cccc(C)c1OCc1cc(C(=O)N2CCN(c3ccc(F)cc3)CC2)no1	?	52	-	109	-
Cc1ccc(Cl)cc1NC(=O)C1CCC(CNS(=O)(=O)c2cccc3nsnc23)CC1 (centres undefined)	.	.	-	.	.
COc1cccc(CNC(=O)Cc2ccc(NC3=NC4CS(=O)(=O)CC4S3)cc2)c1 (centres undefined)	?	-	-	-	-
COCCN1Cc2c(sc(C)c2C)N(C(=O)c2ccccc2)C1	-	26	-	72	?
COc1ccc(NC2CCCN(C(=O)c3cccc(N4CCNC4=O)c3)C2)cc1 (centres undefined)	-	-	-	-	?
COc1cccc(CNC(=O)C2CCN(C(=O)c3sccc3-n3cccc3)CC2)c1	.	.	-	.	.
COc1ccc(C(C(=O)NC(C)(C)C)n2c(COc3ccc(C)cc3)nc3ccccc32)cc1 (centres undefined)	.	.	-	.	.
Cc1noc(C)c1COc1ccccc1C(=O)NC(C)c1ccc(F)cc1 (centres undefined)	.	.	-	.	.
Cc1cc(C)n(-c2nnc(Nc3ccc(C)c(Cl)c3)c3ccccc23)n1	.	.	-98	.	.
COc1ccccc1N1CCN(C(=O)CCc2c(C)nn(-c3ccc(N4CCCC4)nn3)c2C)CC1	.	.	-	.	.
Cc1ccc(S(=O)(=O)N2CCC(NC(=O)c3cccc(C)c3)CC2)cc1	?	-	-	-	-
CCOc1ccc(-c2nc(CSCC(=O)NCCc3ccccc3)c(C)o2)cc1	.	.	-	.	.
COc1ccc(CNC(=O)N2CCc3ccccc3C2)cc1Cl	-	14	-	-	-
O=C1C(=O)N(C2CCN(C(=O)c3ccccc3Cl)CC2)CCN1Cc1ccc(F)cc1	.	.	-	.	.
O=[N+]([O-])c1ccc(NC(c2ccccc2)c2ccc3cccnc3c2O)cc1 (centres undefined)	.	.	-97	.	.
Cc1ccc(/C=C2\SC(N3CCCCC3)=NC2=O)cc1	-	42	-	73	-
O=C(CN1CCN(S(=O)(=O)N2CCCCCC2)CC1)Nc1ccc(Br)cc1	-	-	-	-	-
Cc1cc(C)nc(NCCCc2ccccc2)n1	13µM	-	-	-	-
CCSc1nnc2nc(C)cc(C)n12	.	-	-	-	-
c1ccc(-c2cc(CSc3nc4ccccc4[nH]3)on2)cc1	.	-	?	-	-
O=C(/C=C/c1ccc2c(c1)OCO2)NCC1CCCO1 (centres undefined)	-	37	-	63	-
SMILES	Pf growth 96h	CHX counter	HCMV inh	Shiga toxin inh	Pf growth 48h
CSc1cccc(-n2cc(-c3ccc4c(c3)OCO4)[nH]c2=O)c1	?	29	.	83	-
COc1ccccc1CNC(=O)c1c(-c2ccccc2)nn(-c2ccccc2)c1C	9.28µM	-	-	-	.
COc1cc(OC)c(NC(=O)c2cn(C3CCCC3)c(=O)c3c2c2ccccc2n3C)cc1Cl	.	.	-	.	.
O=[N+]([O-])c1ccccc1N/N=C/c1c[nH]c2ccccc12	-	67	-	88	-
CCOC(=O)Cc1nc(-c2ccc(Cl)cc2)n[nH]1	-	25.8	?	-	-
COc1ccc(CCNC(=O)c2cc(C3CC3)on2)cc1OC	-	-	-	-	-
CC(C)CCNC(=O)c1ccc(NC(=O)C2=CSCCO2)cc1	-	24	-	59	-
CCOC(=O)c1cc(-c2ccccc2)n(CC(=O)Nc2ccc(CC)cc2)c1C	.	.	-	.	.
CCOC(=O)CCCCC1C(CCCC(=O)OCC)C=NN1C (centres undefined)	.	.	-	.	.
Cc1cc(C(=O)N/N=C/c2cc(Br)cc(Br)c2OC(=O)c2ccccc2)n[nH]1	-	-	.	-	?
Cc1ccccc1Cn1c2ccccc2c2cnn(CC(=O)NCCc3ccccc3)c(=O)c21	.	.	-96	.	.
